# In publication PMC11024108:
# Assays:
# [1] = molecular target: Endoplasmic reticulum membrane protein complex subunit 7 (UniProt Q9NPA0); assay: cross-link between two proteins; affinity purification or IP with mass spectrometry; cross-linking mass spectrometry
# [2] = molecular target: Thioredoxin-related transmembrane protein 1 (UniProt Q9H3N1); assay: as above
# [3] = molecular target: 10 kDa heat shock protein, mitochondrial (UniProt P61604); assay: cross-link between two proteins; cross-linking mass spectrometry
# [4] = molecular target: Aldehyde dehydrogenase, mitochondrial (UniProt P05091); assay: as above
# [5] = molecular target: Malate dehydrogenase, mitochondrial (UniProt P40926); assay: as above
# [6] = molecular target: NADH-ubiquinone oxidoreductase 75 kDa subunit, mitochondrial (UniProt P28331); assay: as above
# [7] = molecular target: Large ribosomal subunit protein bL12m (UniProt P52815); assay: cross-linking mass spectrometry
# [8] = molecular target: 3-hydroxyacyl-CoA dehydrogenase type-2 (UniProt Q99714); assay: cross-link between two proteins; cross-linking mass spectrometry
# [9] = molecular target: Complement component 1 Q subcomponent-binding protein, mitochondrial (UniProt Q07021); assay: as above
# [10] = molecular target: Methylcrotonoyl-CoA carboxylase beta chain, mitochondrial (UniProt Q9HCC0); assay: as above
# [11] = molecular target: Mitochondrial 10-formyltetrahydrofolate dehydrogenase (UniProt Q3SY69); assay: as above
# [12] = molecular target: Polyribonucleotide nucleotidyltransferase 1, mitochondrial (UniProt Q8TCS8); assay: as above
# [13] = molecular target: Pyrroline-5-carboxylate reductase 2 (UniProt Q96C36); assay: as above
# [14] = molecular target: Spectrin alpha chain, non-erythrocytic 1 (UniProt Q13813); assay: as above
# 14-3-3 protein epsilon = 14-3-3 protein epsilon (UniProt P62258); assay: as above
# 14-3-3 protein gamma = 14-3-3 protein gamma (UniProt P61981); assay: as above
# [15] = molecular target: Cytochrome c oxidase assembly factor 7 (UniProt Q96BR5); assay: cross-link between two proteins; affinity purification or IP with mass spectrometry; cross-linking mass spectrometry
# [16] = molecular target: Pyruvate dehydrogenase E1 component subunit beta, mitochondrial (UniProt P11177); assay: cross-link between two proteins; co-fractionation; cross-linking mass spectrometry
# [17] = molecular target: ATP synthase F(1) complex subunit alpha, mitochondrial (UniProt P25705); assay: cross-link between two proteins; cross-linking mass spectrometry
# [18] = molecular target: Large ribosomal subunit protein bL12m (UniProt P52815); assay: cross-link between two proteins; affinity purification or IP with mass spectrometry; cross-linking mass spectrometry
# [19] = molecular target: Mitochondrial import inner membrane translocase subunit Tim29 (UniProt Q9BSF4); assay: as above
# [20] = molecular target: Cytochrome c oxidase subunit 6C (UniProt P09669); assay: cross-link between two proteins; cross-linking mass spectrometry
# [21] = molecular target: Trifunctional enzyme subunit alpha, mitochondrial (UniProt P40939); assay: as above
# [22] = molecular target: Solute carrier family 25 member 3 (UniProt Q00325); assay: co-fractionation; co-fractionation; cross-linking mass spectrometry
# [23] = molecular target: Cytochrome b-c1 complex subunit 7 (UniProt P14927); assay: cross-link between two proteins; cross-linking mass spectrometry
# [24] = molecular target: Cytochrome b-c1 complex subunit Rieske, mitochondrial (UniProt P47985); assay: co-fractionation; co-fractionation; cross-linking mass spectrometry
# Calnexin = Calnexin (UniProt P27824); assay: cross-link between two proteins; affinity purification or IP with mass spectrometry; cross-linking mass spectrometry
# [25] = molecular target: Ras-related protein Rab-11B (UniProt Q15907); assay: cross-link between two proteins; co-fractionation; cross-linking mass spectrometry
# [26] = molecular target: ATP synthase F(0) complex subunit e, mitochondrial (UniProt P56385); assay: cross-link between two proteins; cross-linking mass spectrometry
# [27] = molecular target: ATP synthase peripheral stalk subunit b, mitochondrial (UniProt P24539); assay: co-fractionation; co-fractionation; cross-linking mass spectrometry
# [28] = molecular target: Cytochrome c oxidase subunit 4 isoform 1, mitochondrial (UniProt P13073); assay: cross-link between two proteins; affinity purification or IP with mass spectrometry; cross-linking mass spectrometry
# [29] = molecular target: Electron transfer flavoprotein subunit beta (UniProt P38117); assay: co-fractionation; co-fractionation; cross-linking mass spectrometry
# [30] = molecular target: AP-1 complex subunit beta-1 (UniProt Q10567); assay: cross-link between two proteins; co-fractionation; cross-linking mass spectrometry
# [31] = molecular target: AP-2 complex subunit beta (UniProt P63010); assay: as above
# [32] = molecular target: BLOC-1-related complex subunit 7 (UniProt Q96B45); assay: as above
# [33] = molecular target: ATP synthase F(1) complex subunit epsilon, mitochondrial (UniProt P56381); assay: cross-link between two proteins; cross-linking mass spectrometry
# [34] = molecular target: ATPase inhibitor, mitochondrial (UniProt Q9UII2); assay: as above
# Frataxin, mitochondrial = Frataxin, mitochondrial (UniProt Q16595); assay: as above
# [35] = molecular target: Trifunctional enzyme subunit beta, mitochondrial (UniProt P55084); assay: as above
# [36] = molecular target: ATPase family AAA domain-containing protein 3A (UniProt Q9NVI7); assay: cross-link between two proteins; affinity purification or IP with mass spectrometry; cross-linking mass spectrometry
# [37] = molecular target: Cytochrome c oxidase assembly factor 4 homolog, mitochondrial (UniProt Q9NYJ1); assay: as above
# [38] = molecular target: MICOS complex subunit MIC19 (UniProt Q9NX63); assay: as above
# [39] = molecular target: MICOS complex subunit MIC25 (UniProt Q9BRQ6); assay: as above
# [40] = molecular target: Serine/threonine-protein phosphatase PGAM5, mitochondrial (UniProt Q96HS1); assay: as above
# [41] = molecular target: TIM double twin CX3C motif protein (UniProt Q96C01); assay: as above
# [42] = molecular target: ATP synthase peripheral stalk subunit OSCP, mitochondrial (UniProt P48047); assay: cross-link between two proteins; cross-linking mass spectrometry
# [43] = molecular target: NAD kinase 2, mitochondrial (UniProt Q4G0N4); assay: co-fractionation; co-fractionation; cross-linking mass spectrometry
# [44] = molecular target: MICOS complex subunit MIC60 (UniProt Q16891); assay: cross-link between two proteins; cross-linking mass spectrometry
# [45] = molecular target: Endoplasmic reticulum resident protein 29 (UniProt P30040); assay: cross-link between two proteins; affinity purification or IP with mass spectrometry; cross-linking mass spectrometry
# [46] = molecular target: Leucine-rich repeat-containing protein 59 (UniProt Q96AG4); assay: as above
# [47] = molecular target: Transmembrane emp24 domain-containing protein 9 (UniProt Q9BVK6); assay: as above
# [48] = molecular target: Myeloid-derived growth factor (UniProt Q969H8); assay: cross-linking mass spectrometry
# [49] = molecular target: Peptidyl-prolyl cis-trans isomerase B (UniProt P23284); assay: cross-link between two proteins; cross-linking mass spectrometry
# [50] = molecular target: Neutral alpha-glucosidase AB (UniProt Q14697); assay: cross-link between two proteins; co-fractionation; cross-linking mass spectrometry
# Syntaxin-8 = Syntaxin-8 (UniProt Q9UNK0); assay: cross-link between two proteins; affinity purification or IP with mass spectrometry; cross-linking mass spectrometry
# [51] = molecular target: Propionyl-CoA carboxylase beta chain, mitochondrial (UniProt P05166); assay: co-fractionation; co-fractionation; cross-linking mass spectrometry
# [52] = molecular target: Cytochrome b-c1 complex subunit 1, mitochondrial (UniProt P31930); assay: as above
# [53] = molecular target: Dolichyl-diphosphooligosaccharide--protein glycosyltransferase subunit STT3B (UniProt Q8TCJ2); assay: cross-linking mass spectrometry
# [54] = molecular target: Dolichyl-diphosphooligosaccharide--protein glycosyltransferase subunit 2 (UniProt P04844); assay: co-fractionation; co-fractionation; cross-linking mass spectrometry
# 14-3-3 protein eta = 14-3-3 protein eta (UniProt P68510); assay: cross-link between two proteins; cross-linking mass spectrometry
# 14-3-3 protein theta = 14-3-3 protein theta (UniProt P68254); assay: as above
# [55] = molecular target: AP-1 complex subunit mu-1 (UniProt Q9BXS5); assay: co-fractionation; cross-linking mass spectrometry
# [56] = molecular target: Ras-related protein Rab-1B (UniProt Q9H0U4); assay: cross-link between two proteins; co-fractionation; cross-linking mass spectrometry
# [57] = molecular target: Cytochrome b-c1 complex subunit 2, mitochondrial (UniProt P22695); assay: co-fractionation; co-fractionation; cross-linking mass spectrometry
# 10 kDa heat shock protein, mitochondrial, sequence (P61604 whole entry): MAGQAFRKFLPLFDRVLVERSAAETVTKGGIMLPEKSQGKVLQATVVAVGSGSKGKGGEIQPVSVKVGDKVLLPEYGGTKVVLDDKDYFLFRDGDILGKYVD
# Calnexin, sequence (P27824 whole entry): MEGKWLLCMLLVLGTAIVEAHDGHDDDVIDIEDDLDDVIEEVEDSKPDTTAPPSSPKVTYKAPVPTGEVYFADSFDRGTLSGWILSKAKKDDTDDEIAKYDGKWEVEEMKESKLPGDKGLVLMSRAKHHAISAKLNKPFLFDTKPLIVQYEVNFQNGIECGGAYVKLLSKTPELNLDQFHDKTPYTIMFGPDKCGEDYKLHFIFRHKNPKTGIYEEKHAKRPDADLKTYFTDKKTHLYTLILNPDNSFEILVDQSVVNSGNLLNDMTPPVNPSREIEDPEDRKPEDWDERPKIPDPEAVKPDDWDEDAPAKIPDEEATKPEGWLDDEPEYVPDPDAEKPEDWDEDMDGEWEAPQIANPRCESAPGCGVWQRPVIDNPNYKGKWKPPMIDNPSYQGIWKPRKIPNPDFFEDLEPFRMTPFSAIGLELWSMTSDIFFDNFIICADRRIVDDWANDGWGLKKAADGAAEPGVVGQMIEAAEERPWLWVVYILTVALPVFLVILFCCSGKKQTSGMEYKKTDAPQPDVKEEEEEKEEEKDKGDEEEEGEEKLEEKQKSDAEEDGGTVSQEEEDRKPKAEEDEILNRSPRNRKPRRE
# Trifunctional enzyme subunit alpha, mitochondrial, sequence (P40939 whole entry): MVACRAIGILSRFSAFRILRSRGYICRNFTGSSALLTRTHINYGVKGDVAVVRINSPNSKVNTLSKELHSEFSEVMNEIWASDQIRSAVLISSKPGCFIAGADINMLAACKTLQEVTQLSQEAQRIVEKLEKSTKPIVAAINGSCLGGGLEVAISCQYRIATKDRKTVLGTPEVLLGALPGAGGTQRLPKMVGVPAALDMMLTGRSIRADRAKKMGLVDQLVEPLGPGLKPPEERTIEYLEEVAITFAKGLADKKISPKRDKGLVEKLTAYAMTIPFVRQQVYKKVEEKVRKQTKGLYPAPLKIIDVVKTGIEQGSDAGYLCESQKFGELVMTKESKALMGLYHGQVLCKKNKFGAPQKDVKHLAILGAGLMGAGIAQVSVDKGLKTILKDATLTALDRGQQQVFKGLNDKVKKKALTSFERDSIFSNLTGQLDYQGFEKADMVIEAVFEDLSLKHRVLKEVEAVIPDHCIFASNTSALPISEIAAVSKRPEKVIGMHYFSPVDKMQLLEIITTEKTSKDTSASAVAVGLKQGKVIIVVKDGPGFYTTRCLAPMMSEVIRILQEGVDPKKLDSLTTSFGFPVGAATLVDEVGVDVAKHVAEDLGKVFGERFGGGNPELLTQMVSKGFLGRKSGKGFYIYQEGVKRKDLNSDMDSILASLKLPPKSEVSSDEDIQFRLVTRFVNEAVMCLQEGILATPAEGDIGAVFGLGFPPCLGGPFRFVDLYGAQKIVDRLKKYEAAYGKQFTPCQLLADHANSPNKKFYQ
# Cytochrome c, P99999, sequence (P99999 whole entry): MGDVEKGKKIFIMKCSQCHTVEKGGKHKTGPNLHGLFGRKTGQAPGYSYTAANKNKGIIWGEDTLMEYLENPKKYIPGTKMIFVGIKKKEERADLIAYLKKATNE
# Thioredoxin-related transmembrane protein 1, sequence (Q9H3N1 whole entry): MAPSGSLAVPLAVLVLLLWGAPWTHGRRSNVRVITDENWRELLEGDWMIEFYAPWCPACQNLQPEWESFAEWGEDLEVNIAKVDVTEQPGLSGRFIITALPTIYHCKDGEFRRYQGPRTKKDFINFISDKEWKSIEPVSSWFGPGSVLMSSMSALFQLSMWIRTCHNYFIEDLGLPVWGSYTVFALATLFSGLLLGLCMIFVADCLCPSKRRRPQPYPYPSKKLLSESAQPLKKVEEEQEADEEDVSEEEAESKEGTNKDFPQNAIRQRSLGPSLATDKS
# Complement component 1 Q subcomponent-binding protein, mitochondrial, sequence (Q07021 whole entry): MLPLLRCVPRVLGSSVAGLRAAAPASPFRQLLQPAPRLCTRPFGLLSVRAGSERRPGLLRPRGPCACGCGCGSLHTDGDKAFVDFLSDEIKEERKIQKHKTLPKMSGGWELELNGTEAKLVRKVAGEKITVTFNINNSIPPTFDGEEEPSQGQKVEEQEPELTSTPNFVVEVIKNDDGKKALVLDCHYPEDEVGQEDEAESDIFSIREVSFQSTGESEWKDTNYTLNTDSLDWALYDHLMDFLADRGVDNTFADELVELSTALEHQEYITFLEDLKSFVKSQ
# ATP synthase peripheral stalk subunit b, mitochondrial, sequence (P24539 whole entry, canonical isoform): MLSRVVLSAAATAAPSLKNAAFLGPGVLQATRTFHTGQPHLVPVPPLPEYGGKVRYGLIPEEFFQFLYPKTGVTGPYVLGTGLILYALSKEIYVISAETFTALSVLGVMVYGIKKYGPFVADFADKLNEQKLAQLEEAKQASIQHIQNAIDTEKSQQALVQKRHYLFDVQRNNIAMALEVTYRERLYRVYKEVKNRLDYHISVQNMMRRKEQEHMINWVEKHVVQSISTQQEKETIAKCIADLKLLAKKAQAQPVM
# Trifunctional enzyme subunit beta, mitochondrial, sequence (P55084 whole entry, the tested form may be a part): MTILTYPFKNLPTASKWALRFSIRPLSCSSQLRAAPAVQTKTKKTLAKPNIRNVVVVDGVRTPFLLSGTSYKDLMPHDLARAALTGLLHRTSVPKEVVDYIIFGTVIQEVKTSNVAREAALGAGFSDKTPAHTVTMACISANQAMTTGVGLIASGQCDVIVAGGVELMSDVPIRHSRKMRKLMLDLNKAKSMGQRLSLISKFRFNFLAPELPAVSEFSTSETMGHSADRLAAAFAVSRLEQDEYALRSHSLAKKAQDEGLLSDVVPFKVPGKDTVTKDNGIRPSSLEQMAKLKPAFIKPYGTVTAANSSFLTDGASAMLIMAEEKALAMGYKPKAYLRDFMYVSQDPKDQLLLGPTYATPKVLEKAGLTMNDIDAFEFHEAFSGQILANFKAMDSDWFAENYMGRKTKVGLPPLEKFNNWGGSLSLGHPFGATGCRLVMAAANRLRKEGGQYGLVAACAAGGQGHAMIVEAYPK
# Ras-related protein Rab-1B, sequence (Q9H0U4 whole entry): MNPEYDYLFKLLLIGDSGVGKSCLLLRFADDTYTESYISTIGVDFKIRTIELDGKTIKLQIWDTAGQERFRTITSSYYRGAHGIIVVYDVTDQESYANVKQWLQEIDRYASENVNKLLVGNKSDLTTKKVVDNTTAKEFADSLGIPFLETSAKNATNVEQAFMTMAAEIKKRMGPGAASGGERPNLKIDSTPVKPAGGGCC
# ATP synthase F(1) complex subunit epsilon, mitochondrial, sequence (P56381 whole entry, one chain of several): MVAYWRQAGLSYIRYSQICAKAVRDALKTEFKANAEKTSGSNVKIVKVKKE
# AP-2 complex subunit beta, sequence (P63010 whole entry, one chain of several): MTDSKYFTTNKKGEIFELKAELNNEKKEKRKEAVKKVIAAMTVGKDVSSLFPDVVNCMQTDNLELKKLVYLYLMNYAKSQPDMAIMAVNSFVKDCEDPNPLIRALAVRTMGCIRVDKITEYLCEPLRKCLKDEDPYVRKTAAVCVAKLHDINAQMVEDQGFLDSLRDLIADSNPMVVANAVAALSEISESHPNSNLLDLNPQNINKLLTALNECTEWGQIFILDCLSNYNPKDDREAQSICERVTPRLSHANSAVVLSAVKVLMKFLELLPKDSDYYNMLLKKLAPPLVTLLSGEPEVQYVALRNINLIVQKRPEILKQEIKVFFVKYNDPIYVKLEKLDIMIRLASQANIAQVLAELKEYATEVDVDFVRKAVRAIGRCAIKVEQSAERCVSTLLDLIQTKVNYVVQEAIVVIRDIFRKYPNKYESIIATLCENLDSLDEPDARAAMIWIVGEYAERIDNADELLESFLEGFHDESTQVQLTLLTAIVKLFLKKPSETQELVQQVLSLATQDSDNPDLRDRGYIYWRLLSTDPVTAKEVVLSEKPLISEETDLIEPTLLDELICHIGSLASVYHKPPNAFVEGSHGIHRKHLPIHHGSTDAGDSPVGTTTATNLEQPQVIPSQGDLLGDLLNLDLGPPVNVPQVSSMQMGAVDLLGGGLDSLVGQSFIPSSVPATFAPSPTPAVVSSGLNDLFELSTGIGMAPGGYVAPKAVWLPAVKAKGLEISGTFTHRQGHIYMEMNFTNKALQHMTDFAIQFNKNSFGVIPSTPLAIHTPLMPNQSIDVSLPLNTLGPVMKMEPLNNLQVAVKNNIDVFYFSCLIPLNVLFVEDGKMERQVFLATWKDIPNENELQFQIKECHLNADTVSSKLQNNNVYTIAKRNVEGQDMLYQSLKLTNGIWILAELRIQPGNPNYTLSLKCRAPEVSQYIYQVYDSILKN
# Endoplasmic reticulum membrane protein complex subunit 7, sequence (Q9NPA0 whole entry, one chain of several): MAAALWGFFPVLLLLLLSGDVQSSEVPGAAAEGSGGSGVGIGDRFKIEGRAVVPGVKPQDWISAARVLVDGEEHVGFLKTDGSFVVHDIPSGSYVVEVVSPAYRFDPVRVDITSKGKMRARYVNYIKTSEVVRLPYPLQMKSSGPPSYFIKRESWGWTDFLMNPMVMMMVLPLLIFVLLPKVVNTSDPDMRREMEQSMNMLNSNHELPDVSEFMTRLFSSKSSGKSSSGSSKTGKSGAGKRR
# Ras-related protein Rab-11B, sequence (Q15907 whole entry): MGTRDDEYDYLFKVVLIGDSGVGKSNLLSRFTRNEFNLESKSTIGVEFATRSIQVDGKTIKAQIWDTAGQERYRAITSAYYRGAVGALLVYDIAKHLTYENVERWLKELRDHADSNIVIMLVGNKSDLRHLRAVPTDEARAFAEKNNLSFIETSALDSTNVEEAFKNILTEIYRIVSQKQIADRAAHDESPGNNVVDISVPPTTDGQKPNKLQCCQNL
# Cytochrome c oxidase subunit 6C, sequence (P09669 whole entry): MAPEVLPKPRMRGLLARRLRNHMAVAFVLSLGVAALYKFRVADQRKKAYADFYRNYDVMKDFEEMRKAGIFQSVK
# ATPase inhibitor, mitochondrial, sequence (Q9UII2 whole entry): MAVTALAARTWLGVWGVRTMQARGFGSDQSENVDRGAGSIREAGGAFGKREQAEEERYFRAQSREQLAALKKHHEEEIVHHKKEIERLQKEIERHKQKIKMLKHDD
# ATP synthase F(0) complex subunit e, mitochondrial, sequence (P56385 whole entry, one chain of several): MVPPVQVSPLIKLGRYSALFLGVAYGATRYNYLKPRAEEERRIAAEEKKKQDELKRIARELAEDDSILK
substance,measurement,setting,value
"ER membrane protein complex subunit 1, Q8N766",listed as a hit,[1],yes
same,listed as a hit,[2],yes
"Aspartate aminotransferase, mitochondrial, P00505",listed as a hit,[3],yes
same,listed as a hit,[4],yes
same,listed as a hit,[5],yes
same,listed as a hit,[6],yes
"Stress-70 protein, mitochondrial, P38646",listed as a hit,[7],yes
same,listed as a hit,[3],yes
same,listed as a hit,[8],yes
same,listed as a hit,[9],yes
same,listed as a hit,[5],yes
same,listed as a hit,[10],yes
same,listed as a hit,[11],yes
same,listed as a hit,[12],yes
same,listed as a hit,[13],yes
same,listed as a hit,[14],yes
"14-3-3 protein theta, P27348",listed as a hit,14-3-3 protein epsilon,yes
same,listed as a hit,14-3-3 protein gamma,yes
"Myristoylated alanine-rich C-kinase substrate, P29966",listed as a hit,[15],yes
"Pyruvate dehydrogenase E1 component subunit alpha, somatic form, mitochondrial, P08559",listed as a hit,[5],yes
same,listed as a hit,[16],yes
"NADPH:adrenodoxin oxidoreductase, mitochondrial, P22570",listed as a hit,[3],yes
same,listed as a hit,[17],yes
same,listed as a hit,[9],yes
same,listed as a hit,[5],yes
"Heterogeneous nuclear ribonucleoproteins C1/C2, P07910",listed as a hit,[18],yes
"Mitochondrial import inner membrane translocase subunit Tim10, P62072",listed as a hit,[19],yes
"Tetratricopeptide repeat protein 19, mitochondrial, Q6DKK2",listed as a hit,[15],yes
"ADP/ATP translocase 2, P05141",listed as a hit,[20],yes
same,listed as a hit,[5],yes
same,listed as a hit,[21],yes
same,listed as a hit,[22],yes
"Cytochrome b-c1 complex subunit 8, O14949",listed as a hit,[23],yes
same,listed as a hit,[24],yes
"Dolichol-phosphate mannosyltransferase subunit 1, O60762",listed as a hit,Calnexin,yes
"Ras-related protein Rab-11A, P62491",listed as a hit,[25],yes
"ATP synthase F(0) complex subunit g, mitochondrial, O75964",listed as a hit,[26],yes
same,listed as a hit,[21],yes
same,listed as a hit,[27],yes
same,listed as a hit,[28],yes
"Electron transfer flavoprotein subunit alpha, mitochondrial, P13804",listed as a hit,[29],yes
"AP-2 complex subunit alpha-1, O95782",listed as a hit,[30],yes
same,listed as a hit,[31],yes
"Biogenesis of lysosome-related organelles complex 1 subunit 1, P78537",listed as a hit,[32],yes
"ATP synthase F(1) complex subunit alpha, mitochondrial, P25705",listed as a hit,[3],yes
same,listed as a hit,[33],yes
same,listed as a hit,[34],yes
same,listed as a hit,"Frataxin, mitochondrial",yes
same,listed as a hit,[5],yes
same,listed as a hit,[21],yes
same,listed as a hit,[35],yes
"Cytochrome c oxidase assembly factor 7, Q96BR5",listed as a hit,[36],yes
same,listed as a hit,[37],yes
same,listed as a hit,[38],yes
same,listed as a hit,[39],yes
same,listed as a hit,[40],yes
same,listed as a hit,[41],yes
"Cytochrome c oxidase assembly factor 6 homolog, Q5JTJ3",listed as a hit,[15],yes
"Citrate synthase, mitochondrial, O75390",listed as a hit,[42],yes
same,listed as a hit,[5],yes
same,listed as a hit,[43],yes
"Mitochondrial import inner membrane translocase subunit TIM50, Q3ZCQ8",listed as a hit,[15],yes
"Cytochrome c, P99999",listed as a hit,[44],yes
same,listed as a hit,[15],yes
"Calnexin, P27824",listed as a hit,[45],yes
same,listed as a hit,[46],yes
same,listed as a hit,[2],yes
same,listed as a hit,[47],yes
"Dolichyl-diphosphooligosaccharide--protein glycosyltransferase subunit 2, P04844",listed as a hit,Calnexin,yes
"Glucosidase 2 subunit beta, P14314",listed as a hit,[48],yes
same,listed as a hit,[49],yes
same,listed as a hit,[50],yes
"Cytochrome c oxidase copper chaperone, Q14061",listed as a hit,[15],yes
"Flotillin-1, O75955",listed as a hit,Syntaxin-8,yes
"Propionyl-CoA carboxylase alpha chain, mitochondrial, P05165",listed as a hit,[51],yes
"Cytochrome b-c1 complex subunit 2, mitochondrial, P22695",listed as a hit,[52],yes
"Dolichyl-diphosphooligosaccharide--protein glycosyltransferase subunit 1, P04843",listed as a hit,[53],yes
same,listed as a hit,[54],yes
same,listed as a hit,Calnexin,yes
"14-3-3 protein zeta/delta, P63101",listed as a hit,14-3-3 protein eta,yes
same,listed as a hit,14-3-3 protein theta,yes
"AP-1 complex subunit beta-1, Q10567",listed as a hit,[55],yes
"Ras-related protein Rab-1A, P62820",listed as a hit,[56],yes
"Cytochrome c1, heme protein, mitochondrial, P08574",listed as a hit,[57],yes
"Cytochrome c oxidase assembly factor SCO2, O43819",listed as a hit,[15],yes
